A selection: hits, their analogues and other compounds. The true share with any hit is near 2%.
MBD2 inh – MBD2-methylated oligo binding inhibition; AID 686964; TR-FRET, MBD2 binding to methylated oligonucleotide; inhibition, % at 4.4 µM; Q9UBB5; actives 0.31% (n = 370,000); in the data active means inhibition above about 13%
Target sequence (Q9UBB5 whole entry, looked up): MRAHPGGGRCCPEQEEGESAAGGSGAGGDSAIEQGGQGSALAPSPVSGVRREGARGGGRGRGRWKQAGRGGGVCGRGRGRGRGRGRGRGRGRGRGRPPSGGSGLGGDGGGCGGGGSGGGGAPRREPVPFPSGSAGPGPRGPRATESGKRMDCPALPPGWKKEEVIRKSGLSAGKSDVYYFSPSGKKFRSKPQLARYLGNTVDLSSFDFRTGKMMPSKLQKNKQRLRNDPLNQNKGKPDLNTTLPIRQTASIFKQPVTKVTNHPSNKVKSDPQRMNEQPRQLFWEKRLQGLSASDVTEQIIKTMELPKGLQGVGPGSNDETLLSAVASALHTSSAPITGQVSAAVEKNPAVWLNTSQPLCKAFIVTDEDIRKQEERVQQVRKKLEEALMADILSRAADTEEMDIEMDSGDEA
TCR CD3 inh – human TCR-CD3 binding inhibition; TAMRA-labeled TCR probe fluorescence, biochemical; inhibition, % at 9.4 µM; actives 0.37% (n = 360,000); AID 651800; in the data active means inhibition above about 19%;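 further: recombinant mutant TCR 2C K166C tagged with TAMRA read by polarization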
LEDGF integ inh – blocks HIV-1 LEDGF/p75-dependent DNA integration | TR-FRET IN-LEDGF/p75 DNA integration, Eu/Cy5 | inhibition, % at 3.7 µM | actives 0.64% (n = 370,000) | AID 743269;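 active means inhibition above the screen-wide mean plus 3 SD, cut at about 13% in these data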;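 further: signal is the Cy5 over europium emission ratio at 671 and 618 nm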
UHRF1 MBD2 ctr – human UHRF1 methylated DNA binding inhibitors; UHRF1 binding to methylated oligo, TR-FRET; inhibition, % at 4.4 µM; actives 0.75% (n = 370,000); in the data active means inhibition above about 21%;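 further: UHRF1 SRA domain binding a hemimethylated CpG hairpin DNA probe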
Rin1 Abl inh – blocks binding of human Rin1 to Abl; P00519+Q13671; TR-FRET Rin1/Abl binding, biochemical; inhibition, % at 7.35 µM; actives 0.4% (n = 360,000); AID 588664; in the data active means inhibition above about 5%, passing the limit was not always enough
IN multimer up – counter-screen for LEDGF/p75 integration inhibitors: HIV-1 integrase multimerization activators; activation, % at 7.7 µM; AID 1053131; TR-FRET HIV-1 integrase multimerization, biochemical; actives 17% (n = 2,000); shares compounds with LEDGF integ inh; in the data active means activation above about 8.9%
TRFRET interf – TR-FRET optical interference, LEDGF/p75 integration counter-screen | shares compounds with LEDGF integ inh | TR-FRET optical interference counterscreen, HIV-1 IN multimerization | inhibition, % at 7.7 µM | 2,000 tested, under 10 active | AID 1053135;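 active means inhibition above the mean over all tested compounds plus 3 SD, which no compound reached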
LEDGF integ conf – LEDGF/p75-dependent HIV-1 integration inhibition, confirmation; shares compounds with LEDGF integ inh; TR-FRET LEDGF/p75-dependent HIV-1 integration, biochemical; inhibition, % at 3.7 µM; actives 36% (n = 2,000); in the data active means inhibition above about 14%
Of the large screens only hits and unclear results are named; the others gave an inactive call (follow-up assays come after a bar, where shown).

COCCn1c(N)c(N(Cc2ccccc2)C(=O)COc2ccc(F)cc2Cl)c(=O)[nH]c1=O	none
CC(=O)Nc1ccc(NC(=O)c2ccc(N(C)S(=O)(=O)c3ccc(C)cc3)cc2)cc1	none
Cc1cc(=O)[nH]c(SCC(=O)NC2CCCCCC2)n1	none
COc1ccccc1OCCSc1nnnn1-c1ccc(C)cc1	LEDGF integ inh 37 | IN multimer up inactive | TRFRET interf inactive | LEDGF integ conf inactive
COC(=O)c1ccccc1-c1ccc(/C=C2\C(=O)N(c3ccccc3)N=C2c2ccccc2)o1	none
CCOC(=O)C1CCN(CC(=O)c2ccc(O)c(C)c2O)CC1	none
Oc1c(CN2CCOCC2)cc(CN2CCOCC2)c(O)c1CN1CCOCC1	LEDGF integ inh 20 | IN multimer up inactive | TRFRET interf inactive | LEDGF integ conf inactive
O=C(CC(c1ccccc1)c1ccccc1)Nc1ccc(O)cc1	none
O=C(NC1CCCC1)C(c1cccnc1)N(Cc1ccccc1F)C(=O)c1csnn1 (stereo not drawn)	none
C=CCn1nnnc1SCC(=O)Nc1cccc(C(F)(F)F)c1	none
N#Cc1cc2ccc(N3CCOCC3)cc2cc1C#N	LEDGF integ inh 31 | IN multimer up inactive | TRFRET interf inactive | LEDGF integ conf inactive
CSc1ncnc2ncn(C)c12	none
Cc1ccc2nc(SCC(=O)N3CCC(Cc4ccccc4)CC3)nc(=O)n2c1	none
C=CCN1C=C2C(=O)C(C)(OC(=O)c3cnc4ccccc4n3)C(=O)C=C2C=C1/C=C/COC (stereo not drawn)	LEDGF integ inh 25.1 | IN multimer up inactive | TRFRET interf inactive | LEDGF integ conf 39.7
O=C(CSc1nnc(-c2ccc(Cl)cc2)n1Cc1ccco1)Nc1ccc(S(=O)(=O)Nc2nccs2)cc1	LEDGF integ inh 19 (no result: TCR CD3 inh, Rin1 Abl inh) | IN multimer up inactive | TRFRET interf inactive | LEDGF integ conf inactive
CCCn1c(C2CCCN2c2nc(-c3cccc(Br)c3)cs2)nc2ccccc21 (stereo not drawn)	none
CCC1(CC)C(=O)N(c2ccccc2)C(=N)N(c2ccccc2)C1=O	none
O=C1NC[C@H](CCCCN2CCN(Cc3ccccc3)C(=O)C2=O)N(CC2CCCCC2)C1=O	none (no result: Rin1 Abl inh)
CC(C)(C)OC(=O)N1CCC(C(=O)N[C@@H](Cc2ccccc2)C(=O)O)(c2ccccc2)CC1	LEDGF integ inh 18.1 | IN multimer up inactive | TRFRET interf inactive | LEDGF integ conf 14.9
Cc1ccc(Cl)cc1N1C(=O)CC(Sc2ncccn2)C1=O (stereo not drawn)	none
O=C1C=C(Nc2ccccc2O)c2ccccc2C1=O	LEDGF integ inh 28 | IN multimer up 19 | TRFRET interf inactive | LEDGF integ conf 37
COc1ccc(C(=O)NCC(=O)Nc2ccc(-c3ccccc3)cc2)cc1	LEDGF integ inh 18 | IN multimer up 11 | TRFRET interf inactive | LEDGF integ conf inactive
Nc1c(N(C(=O)Nc2ccc(Cl)c(Cl)c2)C2CCCC2)c(=O)[nH]c(=O)n1Cc1ccccc1	LEDGF integ inh 13.9 | IN multimer up inactive | TRFRET interf inactive | LEDGF integ conf inactive
O=C(c1ccncc1)N1CCN(C(=O)c2cccs2)CC1	none
CC1(C(=O)Nc2cccc(NS(C)(=O)=O)c2)Cc2c(-c3cccc(C(N)=O)c3)ccnc2O1 (stereo not drawn)	none
Cc1ccccc1C(=O)Nc1ccc(S(=O)(=O)NCC2CCCO2)cc1 (stereo not drawn)	LEDGF integ inh 14.9 | IN multimer up inactive | TRFRET interf inactive | LEDGF integ conf inactive
COC(=O)CCC[C@H](C)[C@@H](NS(=O)(=O)c1ccc(C)cc1)C(C)(C)C	LEDGF integ inh 40 (no result: Rin1 Abl inh) | IN multimer up inactive | TRFRET interf inactive | LEDGF integ conf inactive
C[C@H]1Cn2cnc(C(=O)Nc3ccc(CNC(=O)OC(C)(C)C)cc3)c2C(=O)N1	none
CCc1cccc(C)c1NC(=O)COC(=O)c1c2c(nc3ccccc13)/C(=C\c1cccs1)CCC2	none
O=C(COC(=O)/C=C/c1ccco1)NCc1ccccc1	none

From PubChem
